# Screening results deposited in PubChem BioAssay by National Center for Advancing Translational Sciences (NCATS).
# Akt phos inh = inhibitors of Akt phosphorylation | AID 651550 | activity change, % for hits at 50 µM | hit rate 0.32% among 360,000 | Neuro2A IGF-stimulated pAkt S473 HTRF, 20 min; hits give low values; in the data active = activity change below about -80%; inconclusive = mostly about -51% to -80%
#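 Single-point screen (50 µM final compound) in Neuro2A cells stimulated 20 min with 6 nM IGF at 37 deg C. After lysis, Ser473-phosphorylated Akt read by HTRF (ex 330 nm, em 615/665 nm) as the 665/615 ratio.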
# CCT modulator = changes cytosolic chaperonin activity; purified chaperonin ATPase assay, HTRF ADP detection, 30 min; activity change, % (concentration not given with the values), hits read low; hit rate 0.3% among 360,000; AID 651819; in the data active = activity change below about -30%
#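 TRiC (40 or 20 nM final, by batch activity) in 30 mM Tris pH 7.4, 100 mM KCl, 5 mM MgCl2, 1 mM DTT was treated with compound at 76 uM single dose, then 10 uM ATP, 30 min at 37 °C. ADP was read by HTRF Transcreener.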
# CtBP-E1A blk = CtBP/E1A binding inhibition; AlphaScreen GST-E1A/His-CtBP binding, 1536-well; hits give low values; activity change, % (no concentration beside the values); hit rate 0.49% among 340,000
#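 Steps: dispense buffer (Tris pH 8.0, NaCl 300 mM, TCEP 1 mM, BSA, Tween 20); add 5X protein mix (GST-E1A, His-CtBP, 125 nM each); pin 23 nL compound; 2 h at 37 °C, dark; add 5X beads (50 ug/mL); 1 h; read.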
# Six1-Eya2 inh = inhibitors of human Six1/Eya2 interaction; Q15475+O00167; activity change, % (concentration not given with the values); hit rate 0.56% among 360,000; AlphaScreen GST-Six1/His-Eya2 binding, biochemical; hits give low values; AID 651725
# Target sequence (O00167 whole entry, looked up): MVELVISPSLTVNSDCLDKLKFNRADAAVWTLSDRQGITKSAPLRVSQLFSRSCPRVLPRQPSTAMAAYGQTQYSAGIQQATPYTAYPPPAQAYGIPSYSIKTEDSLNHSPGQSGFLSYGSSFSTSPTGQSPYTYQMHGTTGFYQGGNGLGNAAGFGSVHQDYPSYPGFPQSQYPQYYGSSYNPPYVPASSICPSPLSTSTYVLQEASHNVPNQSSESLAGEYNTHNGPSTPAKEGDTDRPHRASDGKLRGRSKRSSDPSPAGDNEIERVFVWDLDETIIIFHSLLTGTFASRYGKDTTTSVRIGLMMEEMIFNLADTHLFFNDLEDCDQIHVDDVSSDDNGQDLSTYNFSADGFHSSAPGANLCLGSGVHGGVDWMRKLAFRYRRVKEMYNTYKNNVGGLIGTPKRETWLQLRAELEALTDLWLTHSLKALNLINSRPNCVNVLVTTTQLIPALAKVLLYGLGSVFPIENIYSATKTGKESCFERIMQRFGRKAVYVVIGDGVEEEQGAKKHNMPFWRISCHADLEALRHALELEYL
# Target sequence (Q15475 whole entry, looked up): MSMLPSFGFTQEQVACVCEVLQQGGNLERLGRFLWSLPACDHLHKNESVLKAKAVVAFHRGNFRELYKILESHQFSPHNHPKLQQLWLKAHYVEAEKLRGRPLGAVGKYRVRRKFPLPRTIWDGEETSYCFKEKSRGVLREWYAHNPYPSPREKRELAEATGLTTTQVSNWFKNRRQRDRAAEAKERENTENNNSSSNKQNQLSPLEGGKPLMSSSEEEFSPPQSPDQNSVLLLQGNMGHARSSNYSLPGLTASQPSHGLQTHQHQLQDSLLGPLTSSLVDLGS
#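 Homogeneous AlphaScreen proximity assay pairing GST-Six1 with His-tagged Eya2 (added as 5X mix: 250 nM and 500 nM) in 50 mM Tris pH 8.0, 300 mM NaCl, 1 mM TCEP. Glutathione donor and nickel acceptor beads; 1 h, 37 °C, dark.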
# An asterisk follows results filed as active; i = inactive; u = inconclusive; x = no result given. Only some compounds are listed: those with a hit (about 1.3% of all), similar ones and a draw of the others. Rule as the data show it, unless noted: active = activity change below about -65%; inconclusive = mostly about -30% to -63%; inactive = weaker than that. % is scaled to controls: 0 for no effect and ±100 for the full control effect.
SMILES,Akt phos inh,CCT modulator,CtBP-E1A blk,Six1-Eya2 inh
C/C(=N\NC(=O)c1c[nH]c2ccccc12)c1ccccn1,i,0,-93*,-93*
COc1ccccc1NC(=O)CSc1nnc(Cc2cccn2C)n1CCc1ccccc1,-83%*,1,-14,-20
O=C(Nc1cc(C(F)(F)F)ccc1-n1cncn1)c1ccc(Cl)cc1,-91%*,-6,4,6
Cn1c(CNc2nc(-c3ccccc3)cs2)nnc1SCC(=O)OC1CCCCC1,i,-2,u,-30
CN(C)c1ccc(CNc2ncc(Br)cc2Br)cc1,i,2,u,-66*
COc1ccc(/C=C2\CCn3c2nc2cc(C(=O)O)ccc2c3=O)cc1OC,i,-3,-7,-21
C#Cc1ccc([C@H]2C=C(C(=O)NCc3ccccc3)O[C@@H](OCC)[C@@H]2CCCO)cc1,i,-68*,5,29
CCC(=O)N1CCN(c2ccc(Cl)cc2NC(=O)Cc2ccc(Cl)cc2)CC1,-85%*,-4,-3,3
O=C(Cc1ccccc1)Nc1nccs1,i,-2,x,4
CCOc1ccc(NC(=O)CC(NCc2ccccn2)C(=O)O)cc1 (stereo not given),i,-2,-92*,-90*
Cc1c(/C=N/NC(=O)c2ccc(O)cc2)c2ccccn2c1C(=O)c1ccc(F)cc1,i,0,-78*,-70*
O=C(NNc1c2ccccc2nc2ccccc12)c1ccc(O)cc1O,i,-6,-84*,-84*
CCOC(=O)N1CCN(C(=O)CN(Cc2ccccc2)S(C)(=O)=O)CC1,i,1,0,-10
C/C(=N\NC(=O)c1ccc(F)cc1)c1ccccn1,i,1,x,-92*
CC1(C(=O)O)CC(C)(C(=O)O)CC(C)(C(=O)O)C1 (stereo not given),-119%*,-2,-1,14
COC(=O)c1ccc(OC(=O)/C=C/c2ccco2)cc1,i,-3,-93*,-85*
Cc1cccc(S(=O)(=O)NC2CCCCCCC2)c1,i,0,10,6
CCCCNC(=O)OCCNC(=O)NC,-83%*,-1,-1,-4
CCn1c(N)c(C(=O)N2CCOCC2)sc1=S,-114%*,0,4,1
O=C(NCc1ccco1)c1ccc(Cl)c(S(=O)(=O)Nc2ccccc2)c1,i,0,-5,-10
COc1ccccc1-c1nnc(SCc2ccccn2)n1C,i,-2,-6,4
c1ccc(-c2nn[nH]n2)cc1,i,1,10,4
NS(=O)(=O)c1ccc(NC(=O)NC2CC(=O)N(c3ccc4c(c3)OCCO4)C2)cc1 (stereo not given),i,2,4,-11
Cc1nc(-c2cnn(-c3ccccc3)c2)c2cc(C)oc2n1,i,-1,-88*,-87*
COC(=O)c1sc(=S)sc1C(=O)OC,i,2,13,-89*
SMILES,Akt phos inh,CCT modulator,CtBP-E1A blk,Six1-Eya2 inh
O=C1c2cccnc2C(O)N1Cc1ccc(F)cc1 (stereo not given),-95%*,-32*,-16,-2
COc1cc(N=C2C(=O)N3CCCc4cccc2c43)cc(OC)c1,i,-1,-76*,6
O=C(Nc1ccc(F)cc1)c1nc[nH]c1C(=O)O,i,1,x,-77*
COCCNC(=O)C1CCN(S(=O)(=O)N2CCC3(CC2)OCCO3)CC1,-82%*,1,-19,-7
CN(C)CCN1CCN(C2CN(Cc3ccccc3)S(=O)(=O)C2)CC1 (stereo not given),i,0,4,-7
O=C(Cc1ccccc1F)NC1CCCN(Cc2ccc(Cl)cc2)C1 (stereo not given),i,-1,6,-7
CC(C)C(N)c1csc(Nc2ccccn2)n1 (stereo not given),i,0,-91*,-83*
COc1ccc(/C(C)=N/Nc2ccc(F)cc2F)c(O)c1,i,-7,-73*,1
CCc1ccc(NC(=S)Nc2ccc3[nH]c(=O)[nH]c3c2)cc1,i,-3,-22,0
CC(=O)OCC(=O)C1(O)CCC2C3CC(F)C4=CC(=O)CCC4(C)C3C(O)CC21C (stereo not given),i,0,1,2
O=C(CSc1n[nH]c(-c2ccccc2)n1)Nc1ncccn1,i,1,2,-7
CN(C(=S)SCc1ccccc1)C1CCS(=O)(=O)C1 (stereo not given),i,2,5,5
C(=N\Nc1nc2ccccc2[nH]1)/c1ccccc1,i,-11,-1,-2
CCc1ccc(NC(=O)C2CCN(S(=O)(=O)c3cnc[nH]3)CC2)cc1,i,0,3,4
COc1ccccc1C(=O)NC(=O)COC(=O)Cc1ccccc1[N+](=O)[O-],i,1,-1,-3
COc1ccc(/C=C\C(=O)NCC(=O)N/N=C/c2ccc(O)cc2O)cc1,i,1,-17,-88*
N#C/C(=C\c1cccn1S(=O)(=O)c1cccc([N+](=O)[O-])c1)S(=O)(=O)c1ccc(F)cc1,i,1,-6,-6
Nc1c(S(=O)(=O)c2cccs2)c2nc3ccccc3nc2n1/N=C/c1cccc(O)c1,i,0,-92*,-87*
O=C(Cn1c(=O)[nH]c2sc3c(c2c1=O)CCCC3)NCC1CCCO1 (stereo not given),x,0,x,-1
CC(C)(C)OC(=O)Nc1ncnc2c1ncn2C1OC(CO)C2OC(C)(C)OC21 (stereo not given),i,-1,0,-6
Cc1ccc(C(=O)CC2(O)C(=O)N(Cc3ccccc3)c3ccccc32)o1 (stereo not given),x,0,-9,7
COc1cc(SC)ccc1C(=O)NCCNC(=O)c1nonc1N,i,-1,-16,4
Oc1ccc(CN2CCCc3ccccc32)c2cccnc12,i,-2,0,-93*
Cc1c(-c2ccccc2)nc2ccccc2c1C(=O)OCC(=O)Nc1ncc(C(F)(F)F)cc1Cl,i,-53*,-3,2
Cc1ccc(S(=O)(=O)N2C[C@@H]3[C@H]4CC[C@H](C4)[C@@H]3[C@@H](C)[C@H]2c2ccn(Cc3ccccc3)c2)cc1,i,-2,7,-24
SMILES,Akt phos inh,CCT modulator,CtBP-E1A blk,Six1-Eya2 inh
COc1cccc(CNC(=O)CSCc2cnn(-c3ccccc3)c2-n2cccc2)c1OC,-119%*,-4,-1,-11
CCOC(=O)[C@]12CCCC=C1N(CCC1=CCCCC1)C(=O)[C@H](CC(=O)NCc1cccc(C(F)(F)F)c1)C2,i,x,-19,-3
CCCCN1C(=O)C(=O)N(CC(=O)Nc2ccccc2C(C)=O)C1=O,i,-13,-6,12
Oc1c(C(Nc2ccccn2)c2cccnc2)cc(Cl)c2cccnc12 (stereo not given),i,-1,-89*,-90*
COc1cccc(CNc2cccc3cccnc23)c1O,i,1,-16,-14
O=C(O)CNC(=O)CC1S/C(=N/N=C2/NC(=O)CS2)NC1=O (stereo not given),i,0,u,-67*
O=C(NC(=S)NNC(=O)c1ccccc1O)c1ccc(F)cc1,i,-3,-94*,-91*
